Only some compounds are listed: those with a hit (about 11% of all), similar ones and a draw of the others.
JMJD2A Tudor inh – blocks the human JMJD2A Tudor domain; O75164; AlphaScreen JMJD2A-Tudor / H3K4me3 peptide binding; Potency, µM (top dose mostly 114 µM), without a hit: at the highest dose activity change, negative = inhibition, hits mostly inhibitors; 390,000 compounds, 4.4% hits; further: on the % scale 0 is the no-effect control and ±100 the full control effect; nearly all actives have a fitted effect of over 50% in size
L3MBTL1 inh – L3MBTL1 (human) inhibition; Q9Y468; AlphaScreen L3MBTL1–H3K9me1 peptide binding; Potency, µM (doses to about 57.1 µM), without a hit: top-dose activity, negative = inhibition, actives largely listed as inhibitors; 230,000 compounds, 0.66% hits; further: on the % scale 0 is the no-effect control and ±100 the full control effect; nearly all actives have a fitted effect of over 60% in size
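Read-out is AlphaScreen signal from streptavidin donor and nickel chelate acceptor beads (10 ug/mL final each) bridging L3MBTL1 (50 nM) and biotinylated K9-monomethylated H3(1-15) peptide (75 nM), after 30 min compound exposure at room temperature.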
HP1b chromo inh – HP1-beta chromodomain-methylated histone interaction inhibition; 390,000 compounds, 0.56% hits; P83916; Potency, µM (top dose mostly 114 µM), for inactives: at the highest dose activity change, negative = inhibition, hits mostly inhibitors; AID 540317; AlphaScreen HP1-beta / biotin-H3K9me3 peptide binding; further: nearly all actives have a fitted effect of over 70% in size
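HP1-beta protein (50 nM final) preincubated 30 min at room temperature with biotinylated H3(1-18)K9me3 peptide (50 nM) in PBS pH 7.4, 0.01% Tween-20, then compound added for 30 min. AlphaScreen streptavidin donor/nickel chelate acceptor beads (10 ug/mL final), 30 min dark, luminescence read.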
G9a inh – inhibitors of human histone lysine methyltransferase G9a; Q96KQ7; G9a H3K9 monomethylation, AlphaScreen, 2 h; Potency, µM (highest dose often 102 µM), for inactives: at the top dose activity, negative = inhibition, hits mostly inhibitors; 350,000 compounds, 8.8% hits; further: on the % scale 0 is the no-effect control and ±100 the full control effect; nearly all actives have a fitted effect of over 75% in size
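Chemiluminescent proximity detection of H3K9 monomethylation, read after 10 min bead incubation in the dark. Reaction: 20 nM G9a, 500 nM biotin-H3K9 peptide, 20 uM SAM cofactor, 2 h, room temperature, following 15 min enzyme-compound preincubation.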
BAZ2B inh – BAZ2B (human) inhibition. Q9UIF8. AlphaScreen BAZ2B-H3K14Ac peptide displacement. Potency, µM (highest dose often 114 µM), without a hit: at the top dose activity change, negative = inhibition, usual class: inhibitors. 360,000 compounds, 4.4% hits; further: on the % scale 0 is the no-effect control and ±100 the full control effect; nearly all actives have a fitted effect of over 60% in size
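Compounds, titrated to a top concentration of 110 uM, were incubated 30 min at room temperature with preformed BAZ2B/acetyl-K14 H3 peptide complex (50 nM each). Proximity signal was measured by AlphaScreen after 20 min with beads.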
Numbers without * were called inactive; u = inconclusive; x = not tested or not shown; [ ] = remark or other dose. The call rests on the fitted dose curve; in most records, active means well fitted inhibition curve with a large enough effect; inconclusive means small, poorly fitted or top-dose-only effect; inactive means no such curve, though single readings can be large or run the other way. Potency means the concentration at half of the fitted maximal effect.

SMILES | JMJD2A Tudor inh | L3MBTL1 inh | HP1b chromo inh | G9a inh | BAZ2B inh
CCCOc1ccccc1NC(=O)CC1Nc2ccccc2NC1=O (stereo unspecified) | -28% | -12% | 0% | -9%[59 µM] | 4%
CCC(c1nnnn1Cc1ccco1)N1CCN(c2cc(Cl)ccc2C)CC1 (stereo unspecified) | 50µM* | -1% | u | 10%[59 µM] | u
COc1ccc(-c2ccc(OC)c([C@H]3[C@@H]4C=CCC[C@@]4(C)C(=O)N3Cc3ccccc3)c2)cc1OC | u | x | -1% | -24%[59 µM] | u
Cc1ccc(C2CC2c2n[nH]c(=S)n2-c2ccc(C)cc2)cc1 (stereo unspecified) | u | x | -15% | 0.63µM* | -32%
CCOc1ccc(N(CC(=O)NCc2ccc(F)cc2)C(=O)c2snc(C(N)=O)c2N)cc1 | 10% | x | 15% | 20% | 2%
CC[C@H]1C(c2ccccc2)=NN(c2ccccc2)[C@@H]1CO | x | x | x | 77% | x
CCN(CC)CCNC(=O)CCn1c(=S)[nH]c2cc3c(cc2c1=O)OCO3 | 50µM* | 2% | 17% | 21%[12.7 µM] | 13%
O=c1[nH]c(=O)c2[nH]c(=S)n(-c3ccccc3)c2[nH]1 | 40µM* | x | -7% | x | x
Cc1ccc(C)c(NC(=O)CSc2c3c(nc4ccc(Cl)cc24)CCCC3)c1 | -16% | x | 22% | -8%[59 µM] | x
Cc1ccc(C)c(S(=O)(=O)NCC(c2ccco2)S(=O)(=O)c2ccc(F)cc2)c1 (stereo unspecified) | -24% | x | 76% | 7%[59 µM] | 7%
COc1ccc(N2CCN(C(CNC(=O)C(=O)NC3CC3)c3ccco3)CC2)cc1 (stereo unspecified) | -6% | 11% | 30% | 45µM* | -25%
COc1cc(C2CC(=O)N3CN(Cc4ccco4)CSC3=C2C#N)ccc1OCc1ccccc1 (stereo unspecified) | 22µM* | -13% | u | 1.3µM* | 45µM*
CC(=O)C1=C(O)C(=O)N(c2ccc(Br)cc2)C1c1cccc(F)c1 (stereo unspecified) | -23% | 3% | 11% | 45µM* | -34%
Cn1c(-c2sc3cc(C(F)(F)F)cnc3c2-c2cccnc2)n[nH]c1=S | -27%[11.4 µM] | x | -13% | 3.5µM* | -9%
COc1ccc(OC)c(C2(O)CSC(=Nc3cccnc3)N2Cc2ccco2)c1 (stereo unspecified) | -20%[57.1 µM] | 17%[11.4 µM] | 27% | -39% | 63µM*
O=[S+]([O-])(c1c(F)cccc1F)N1CCN([S+](=O)([O-])c2c(F)c(F)c(F)c(F)c2F)CC1 | -8% | x | x | x | x
CCOC(=O)c1sc(N)nc1C(C)(C)C | -6%[11.4 µM] | -1% | 0% | 16µM* | 9%
CC(=O)N1CCC2(CCCN(Cc3cc(C(F)(F)F)cc(C(F)(F)F)c3)C2)CC1 | x | x | x | -14%[12.7 µM] | x
COc1ccccc1NC(=O)CCS(=O)(=O)c1ccc2nc(C)sc2c1 | 11% | x | 33% | -2%[59 µM] | -1%
CC(=O)Nc1cccc(NC(=O)CSc2cn(CC(=O)N3CCCCCC3)c3ccccc23)c1 | -14% | x | 27% | -34%[59 µM] | -9%
COc1ccc(NC(=O)CN(C)CC(=O)Nc2ccc(N3CCOCC3)cc2)c([N+](=O)[O-])c1 | u | x | -7% | 4%[59 µM] | 45µM*
CCO/C=C1/C(=O)N(C)C(=O)c2cc(OC)ccc21 | -11% | x | 28% | 3.5µM* | -1%
Cc1ccc(CN2CCc3nc(Nc4ccc5c(c4)OCCO5)ncc3C2)cc1 | 45µM* | x | u | -24%[12.7 µM] | 40µM*
CC(C)(C)C(=O)Nc1ccc(/C=C/C(=O)c2ccco2)cc1 | -14% | 2%[2.29 µM] | 10% | 17%[0.501 µM] | -9%
COc1cc(-c2ccccc2)[nH]c(=S)n1 | -12% | 9% | 58% | 27%[2.33 µM] | u
SMILES | JMJD2A Tudor inh | L3MBTL1 inh | HP1b chromo inh | G9a inh | BAZ2B inh
Cc1ccc(OCC(=O)N(Cc2ccco2)Cc2ccco2)cc1 | -34% | x | -7% | -32%[59 µM] | -30%
CC1CCN(CCCCOc2ccc(C(C)(C)C)cc2)CC1 | 20µM* | x | u | 40µM* | u
O=C(Nc1cccnc1)Nc1cc(Cl)cc(Cl)c1 | 0% | -8% | 33% | 79µM* | 17%
Cc1nnc(NC(=O)c2ccccc2)s1 | -19% | x | 31% | -5%[59 µM] | -2%
COc1cccc(C(=O)NCC(=O)N2CCN(c3ccc(C(F)(F)F)cn3)CC2)c1 | -14% | 0% | -2% | -3% | -3%
COc1ccc(NC(=S)N/C(=N/S(=O)(=O)c2ccc(C)cc2)c2ccccc2)cc1 | -6% | -4% | 3% | u | -17%

Compound activity (PubChem BioAssay)
